Measured values taken from PubChem BioAssay.
A number with no mark means an inactive call. A call without a number means that no potency is given here. For part of these data: Potency and affinity values are given separately. The source made the active and inactive calls. Unless noted, how the calls were made is not given here.

Legend:
[1] = antimalarial activity against Dd2 strain (AID 2302;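 active means growth inhibition above 50% at the single 2 µM test dose, taken to imply half-maximal potency below 2 µM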); conditions: P. falciparum Dd2 in RBCs, LDH growth readout, 72 h; at 2 µM; active compounds read high
[2] = HepG2 cytotoxicity, primary screen, cytotoxicity control for P. falciparum antimalarial project, cell-based, ATP luminescence (AID 2303;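 active means inhibition above 50%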); conditions: HepG2 viability, 24-48 h, at 10 µM, active compounds read high
[3] = molecular target: L-lactate dehydrogenase (Plasmodium falciparum (isolate CDC / Honduras)) (UniProt Q27743); experiment: PfLDH activity inhibition – cell lysate, 3D7 strain, counter-screen for P. falciparum growth inhibition project (AID 2304); conditions: P. falciparum 3D7 crude extract, LDH APAD/NBT absorbance; at 2 µM; active compounds read high
[4] = inhibition of 3D7 malaria parasite growth – strain 3D7 (AID 2306); conditions: P. falciparum 3D7 erythrocytic growth, LDH absorbance, 72 h; at 2 µM; active compounds read high
[5] = molecular target: Calcium-dependent protein kinase 1 (Plasmodium falciparum (isolate 3D7)) (UniProt P62344); experiment: PfCDPK1 kinase inhibitors, biochemical, TCAMS library (AID 1159585; cut-off not given, nearly all actives have IC50 up to about 0.98 µM;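 further: inhibitors leave more ATP so luminescence rises with inhibition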); conditions: recombinant PfCDPK1, Kinase-Glo ATP depletion luminescence
[6] = molecular target: Plasmodium falciparum protein kinase 6 (PK6, PF3D7_1337100) (UniProt Q8IDW1); experiment: PfPK6 kinase inhibitors, biochemical, TCAMS library (AID 1159586); conditions: recombinant PfPK6, Kinase-Glo ATP depletion luminescence
[7] = molecular target: Protein kinase 7 (PK7), Plasmodium falciparum 3D7 (PF3D7_0213400) (UniProt Q7YTF7); experiment: inhibition of Plasmodium PK7 catalytic activity – biochemical, TCAMS antimalarial set, Kinase-Glo luminescence (AID 1159587); conditions: recombinant PfPK7, Kinase-Glo ATP depletion luminescence
[8] = molecular target: Calcium-dependent protein kinase 4 (Plasmodium falciparum (isolate 3D7)) (UniProt Q8IBS5); experiment: PfCDPK4 kinase inhibitors, biochemical, TCAMS library (AID 1159588; cut-off not given, nearly all actives have IC50 up to about 0.91 µM); conditions: recombinant PfCDPK4, Kinase-Glo ATP depletion luminescence
Calcium-dependent protein kinase 4 (Plasmodium falciparum (isolate 3D7)), sequence (Q8IBS5 whole entry, looked up): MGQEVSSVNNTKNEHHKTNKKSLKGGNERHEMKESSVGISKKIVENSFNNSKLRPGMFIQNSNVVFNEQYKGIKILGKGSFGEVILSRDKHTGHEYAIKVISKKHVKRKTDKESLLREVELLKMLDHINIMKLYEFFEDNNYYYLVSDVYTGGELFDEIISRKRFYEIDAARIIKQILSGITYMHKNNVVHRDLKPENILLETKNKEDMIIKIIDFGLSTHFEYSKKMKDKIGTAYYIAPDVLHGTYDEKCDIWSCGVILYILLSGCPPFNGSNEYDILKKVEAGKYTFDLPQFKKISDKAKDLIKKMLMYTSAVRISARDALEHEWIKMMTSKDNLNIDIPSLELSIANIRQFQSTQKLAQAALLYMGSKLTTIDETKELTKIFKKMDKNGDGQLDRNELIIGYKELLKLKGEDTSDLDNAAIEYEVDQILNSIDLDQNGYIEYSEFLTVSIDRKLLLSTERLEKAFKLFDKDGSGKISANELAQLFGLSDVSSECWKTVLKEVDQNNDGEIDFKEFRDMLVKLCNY

Protein kinase 7 (PK7), Plasmodium falciparum 3D7 (PF3D7_0213400), sequence (Q7YTF7 1-343): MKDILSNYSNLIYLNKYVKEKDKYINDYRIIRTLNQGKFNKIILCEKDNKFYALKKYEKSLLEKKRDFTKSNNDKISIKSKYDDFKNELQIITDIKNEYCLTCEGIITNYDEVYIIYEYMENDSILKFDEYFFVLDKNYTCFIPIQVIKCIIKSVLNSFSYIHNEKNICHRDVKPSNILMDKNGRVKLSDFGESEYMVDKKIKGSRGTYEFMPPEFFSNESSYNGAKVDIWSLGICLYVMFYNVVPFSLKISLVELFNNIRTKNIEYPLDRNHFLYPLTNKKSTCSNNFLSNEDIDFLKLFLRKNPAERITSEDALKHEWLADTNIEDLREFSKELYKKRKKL
L-lactate dehydrogenase (Plasmodium falciparum (isolate CDC / Honduras)), sequence (Q27743 whole entry, looked up): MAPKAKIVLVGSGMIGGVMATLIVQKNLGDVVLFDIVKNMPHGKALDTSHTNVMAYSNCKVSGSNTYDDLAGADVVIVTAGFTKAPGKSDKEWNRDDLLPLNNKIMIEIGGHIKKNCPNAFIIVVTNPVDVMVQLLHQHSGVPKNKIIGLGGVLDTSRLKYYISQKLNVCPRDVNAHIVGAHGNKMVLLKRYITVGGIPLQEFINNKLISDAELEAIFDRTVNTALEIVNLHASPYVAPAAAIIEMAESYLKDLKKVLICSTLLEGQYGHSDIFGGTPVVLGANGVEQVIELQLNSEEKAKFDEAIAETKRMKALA
Calcium-dependent protein kinase 1 (Plasmodium falciparum (isolate 3D7)), sequence (P62344 whole entry, looked up): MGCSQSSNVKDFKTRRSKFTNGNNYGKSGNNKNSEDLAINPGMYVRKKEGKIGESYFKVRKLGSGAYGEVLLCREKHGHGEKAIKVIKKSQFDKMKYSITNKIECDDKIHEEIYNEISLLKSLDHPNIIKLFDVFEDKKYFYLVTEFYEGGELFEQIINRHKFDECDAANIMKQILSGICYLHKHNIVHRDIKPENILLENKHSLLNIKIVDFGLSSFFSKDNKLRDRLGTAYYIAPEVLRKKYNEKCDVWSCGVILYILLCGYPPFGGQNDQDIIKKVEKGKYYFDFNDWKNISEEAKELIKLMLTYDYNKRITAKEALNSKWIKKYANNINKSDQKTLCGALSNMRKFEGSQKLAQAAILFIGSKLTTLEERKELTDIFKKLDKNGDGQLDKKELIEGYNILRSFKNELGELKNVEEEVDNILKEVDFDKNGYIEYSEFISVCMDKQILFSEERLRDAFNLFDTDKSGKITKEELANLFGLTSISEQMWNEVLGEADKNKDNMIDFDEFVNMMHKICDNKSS
Plasmodium falciparum protein kinase 6 (PK6, PF3D7_1337100), sequence (Q8IDW1 1-305): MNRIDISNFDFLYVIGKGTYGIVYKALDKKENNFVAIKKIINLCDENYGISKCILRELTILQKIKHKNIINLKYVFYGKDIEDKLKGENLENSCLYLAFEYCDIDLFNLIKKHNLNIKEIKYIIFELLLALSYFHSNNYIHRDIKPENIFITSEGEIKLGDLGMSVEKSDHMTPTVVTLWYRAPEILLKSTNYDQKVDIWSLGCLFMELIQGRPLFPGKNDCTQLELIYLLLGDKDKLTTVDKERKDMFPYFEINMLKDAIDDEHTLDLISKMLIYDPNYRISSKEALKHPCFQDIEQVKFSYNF

Row | Structure (SMILES) | growth inhibition [1] | inhibition [2] | inhibition [3] | growth inhibition [4] | outcome [5] | outcome [6] | outcome [7] | outcome [8]
1 | COc1cc(CNCCCNc2cc(=O)c3ccccc3[nH]2)c2c(c1)C(C)CN2C(=O)OC(C)(C)C (configuration not stated) | 87% (active) | -5% | 2% | 96% (active) | inactive | inactive | inactive | inactive
2 | COc1cc2nc(N3CCC(CNC(=O)c4cccc5cc[nH]c45)CC3)nc(N)c2cc1OC | 24% | 33% | -3% | 98% (active) | inactive | inactive | inactive | inactive
3 | O[C@H](c1cc(C(F)(F)F)nc2c(C(F)(F)F)cccc12)[C@@H]1CCCCN1 | 99% (active) | 29% | 7% | 99% (active) | inactive | inactive | inactive | inactive
4 | CCOC(=O)c1cc(C(=O)OC)c2ccccn12 | 2% | 44% | -2% | 97% (active) | inactive | inactive | inactive | inactive
5 | COc1ccc2nccc([C@@H](O)CN3CCC(NC(=O)/C=C/c4cc(F)cc(NC(C)=O)c4)CC3)c2c1 | 49% | 7% | 5% | 97% (active) | inactive | inactive | inactive | inactive
6 | COc1cc(C(=O)NCCCN2CCN(c3cccc(Cl)c3)CC2)ccc1-c1cc2cc(Cl)c(Cl)cc2[nH]1 | 86% (active) | 35% | 0% | 100% (active) | inactive | inactive | inactive | inactive
7 | O=C(C=Cc1ccc(Cl)c(Cl)c1)NCCCCCN1CCC(CCCNC(=O)[C@@H]2C[C@H]2c2ccccc2)CC1 | 12% | 45% | -1% | 95% (active) | inactive | inactive | inactive | inactive
8 | O=C(Nc1ccc(-c2ccc(-c3nc4ccccc4[nH]3)s2)cc1)Nc1ccsc1 | 54% (active) | 25% | 5% | 100% (active) | inactive | inactive | inactive | inactive
9 | COc1ccc(C2=C(Nc3ccc4oc5ccccc5c4c3)c3ccccc3C2=O)cc1 | 92% (active) | 9% | 5% | 93% (active) | inactive | inactive | inactive | inactive
10 | O=C(Nc1cccc(-c2cccc(-c3nc4ccc(F)cc4[nH]3)c2)c1)Nc1ccc2c(c1)OCO2 | 49% | 30% | -4% | 101% (active) | inactive | inactive | inactive | inactive
11 | Cc1ccc(NC(=O)c2ccc(N3CCN(c4ccncc4)CC3)cc2)cc1F | 79% (active) | 47% | -1% | 100% (active) | inactive | inactive | inactive | inactive
12 | CC1CCC2(CC1)N=C(N)N=C(N)N2OCc1ccc(Br)c2ccccc12 (configuration not stated) | 40% | 46% | -4% | 96% (active) | inactive | inactive | inactive | inactive
13 | CC1(C)N=C(N)N=C(N)N1OCCc1ccc2ccccc2c1 | 95% (active) | 65% (active) | 3% | 96% (active) | inactive | inactive | inactive | inactive
14 | Cc1ccc(-c2nc3ccccc3o2)cc1NCc1cc(Cc2ccccc2)ccc1O | 50% (active) | 45% | -4% | 82% (active) | inactive | inactive | inactive | inactive
15 | Cc1cc(C(=O)CSc2nc3ccccc3n2-c2ccccc2)c(C)n1C1CCS(=O)(=O)C1 (configuration not stated) | -3% | -18% | 0% | 92% (active) | inactive | inactive | inactive | inactive
16 | Clc1ccc(CNc2nc(NCCc3cnc[nH]3)nc(N3CCCC4CCCCC43)n2)cc1 (configuration not stated) | 100% (active) | 10% | 4% | 101% (active) | inactive | inactive | inactive | inactive
17 | CCN(CCCN1CCCCC1)c1cc(C)nc(Nc2cc(C(F)(F)F)ccc2C)n1 | 41% | 35% | -2% | 96% (active) | inactive | inactive | inactive | inactive
18 | CCN(CC)CCOc1ccc(NC(=O)c2oc3ccccc3c2C=Cc2ccccc2)cc1 | 54% (active) | 51% (active) | -2% | 98% (active) | inactive | inactive | inactive | inactive
19 | COc1c(C2CCN(CCN3CCC(CNC(=O)c4ccc(-c5ccc(C#N)cc5)cc4)CC3)CC2)ccc2c1CCCC2 | 100% (active) | 96% (active) | 0% | 100% (active) | inactive | inactive | inactive | inactive
20 | Cc1cc(N2CCN(CC3CCCCC3)CC2)nc(Nc2ccc(Br)cc2)n1 | 16% | -1% | -6% | 91% (active) | inactive | inactive | inactive | inactive

Row | Structure (SMILES) | growth inhibition [1] | inhibition [2] | inhibition [3] | growth inhibition [4] | outcome [5] | outcome [6] | outcome [7] | outcome [8]
21 | Nc1nc2c(c(=O)[nH]1)CN(S(=O)(=O)c1ccc(C(=O)N[C@@H](CCC(=O)O)C(=O)O)cc1)CC2 | 96% (active) | 49% | 6% | 95% (active) | inactive | inactive | inactive | inactive
22 | COc1ccc2nccc(NN=Cc3ccc(N(C)C)cc3)c2c1 | 95% (active) | 4% | -6% | 101% (active) | inactive | inactive | inactive | inactive
23 | O=C(/C=C/C=C/c1ccccc1)NCCCCCN1CCC(c2c[nH]c3ccccc23)CC1 | 7% | 28% | 4% | 85% (active) | inactive | inactive | inactive | inactive
24 | COc1ccc(-c2cccc(NC(=O)c3ccc(Cl)cc3)c2)cc1CN1CCNCC1 | 22% | 52% (active) | -3% | 96% (active) | inactive | inactive | inactive | inactive
25 | COc1cc(Cn2ccc3c4c(N)nc(N)nc4ccc32)cc(OC)c1OC | 97% (active) | 66% (active) | 3% | 94% (active) | inactive | inactive | inactive | inactive
26 | O=C(COc1ccc(F)cc1)NC1CCN(c2ccnc3cc(Cl)ccc23)C1 (configuration not stated) | 100% (active) | 24% | -1% | 102% (active) | inactive | inactive | inactive | inactive
27 | c1ccc(CN2CCc3cc4nccc(N5CCNCC5)c4cc32)cc1 | 99% (active) | 9% | -4% | 100% (active) | inactive | inactive | inactive | inactive
28 | Cc1ccc(-c2nc3cc(NC(=O)c4ccc([N+](=O)[O-])o4)ccc3o2)cc1Cl | 97% (active) | 24% | -3% | 102% (active) | inactive | inactive | inactive | inactive
29 | COc1ccc2nc3cc(Cl)ccc3c(NCCCCN)c2c1 | 62% (active) | 52% (active) | 7% | 101% (active) | inactive | inactive | inactive | inactive
30 | N#Cc1cccc(Nc2ncc3c(-c4cccc(NC(=O)Cc5cccc(Cl)c5)c4)c[nH]c3n2)c1 | 95% (active) | -1% | -2% | 101% (active) | inactive | inactive | inactive | inactive
31 | c1ccc(-c2ccc(-c3csc(Nc4ccncc4)n3)cc2)cc1 | 97% (active) | 30% | 3% | 101% (active) | inactive | inactive | inactive | inactive
32 | Cc1cnccc1/C=C/c1cccc(OCCN2CCc3ccc(S(C)(=O)=O)cc3CC2)c1 | 80% (active) | 9% | -4% | 93% (active) | inactive | inactive | inactive | inactive
33 | OC(CNc1ccnc(Nc2cccc(CCN3CCOCC3)c2)n1)c1ccccc1 (configuration not stated) | 14% | 34% | -1% | 102% (active) | inactive | inactive | inactive | inactive
34 | O=C1OC(c2ccccc2)(c2ccccc2)CN1CC1CCN(Cc2ccc(O)c(Cl)c2)CC1 | 90% (active) | 26% | -1% | 98% (active) | inactive | inactive | inactive | inactive
35 | Cc1cccc2[nH]cc(C3CCN(CCC4CCN(C(=O)/C=C/c5ccc(Cl)c(Cl)c5)CC4)CC3)c12 | 8% | 13% | 2% | 91% (active) | inactive | inactive | inactive | inactive
36 | CCCC(=O)c1cnc2cc(O)ccc2c1Nc1ccccc1C | 93% (active) | 14% | -8% | 99% (active) | inactive | inactive | inactive | inactive
37 | COc1ccc2c(NN=Cc3cccc(Cl)c3)ccnc2c1 | 94% (active) | 32% | -3% | 101% (active) | inactive | inactive | inactive | inactive
38 | Fc1cccc(COc2ccc(Nc3ncnc4sc(C#C[C@H]5CC[C@H](CNCC(F)(F)F)N5)cc34)cc2Cl)c1 | 51% (active) | 10% | -4% | 100% (active) | inactive | inactive | inactive | inactive
39 | COc1ccc(NC(=O)NC2CCN(c3ccnc4ccccc34)C2)cc1 (configuration not stated) | -1% | 3% | 2% | 94% (active) | inactive | inactive | inactive | inactive
